Test results from PubChem BioAssay (NCATS).
Results filed as inconclusive are left out. Entries that show only a call come without a potency. Calls of active or inactive are those of the source. Calls follow the shape of the dose curve; as a rule, active = well fitted cell-killing curve with a large enough effect; inconclusive = small, poorly fitted or top-dose-only effect, or effect the other way; inactive = flat fitted curve, though single readings scatter.

Test system: PA-1
Assay: Primary qHTS to identify gynecologic anti-cancer compounds using libraries of approved drugs and bioactive compounds (AID 1345084); also: nearly all actives have a fitted effect of over 55% in size
Conditions: Gynecologic cancer cell panel viability, ATPlite luminescence, 48 h; series mostly up to 57.5 µM
Summary of the method: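 Five-point cytotoxicity, 48 h drug exposure at 37 C, 5% CO2, on cells seeded 16 h beforehand. ATP content read by ATPlite luminescence.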

SMILES	Potency
CCNC(=O)CC1N=C(c2ccc(Cl)cc2)c2cc(OC)ccc2-n2c(C)nnc21 (centres undefined)	inactive
Cc1ccccc1-n1c(Cn2cnc3c(N)ncnc32)nc2cccc(C)c2c1=O	inactive
Cc1ccc(Cl)c(O)c1	inactive
CCN(CC)C(=O)c1ccc(C2=CC3(CCNCC3)Oc3cccc(O)c32)cc1	inactive
CS(=O)(=O)c1ccc(C(=O)C2C(=O)CCCC2=O)c([N+](=O)[O-])c1	inactive
CN[C@@H](C)[C@H](O)c1ccccc1	inactive
COC(=O)c1cncn1C(C)c1ccccc1 (centres undefined)	inactive
CC1=C(C(=O)O)N2C(=O)[C@@H](N)[C@H]2SC1	inactive
O=C(Oc1ccc([N+](=O)[O-])cc1)N1CCN(Cc2cccc(Oc3ccccc3)c2)CC1	inactive
COC1=C[C@@H]2[C@@H]3Cc4ccc(OC)c(O)c4[C@]2(CCN3C)CC1=O	inactive
O=C(O)CNC(=O)c1c(O)c2ccccc2n(Cc2ccccc2)c1=O	inactive
CC(O)CN1CCN(CC(=O)[O-])CCN(CC(=O)[O-])CCN(CC(=O)[O-])CC1.[Gd+3] (centres undefined)	inactive
CN1CCN(c2ccc([N+](=O)[O-])c3no[n+]([O-])c23)CC1	inactive
O=C(O)COc1ccccc1	inactive
C1CCC(NC2CCCCC2)CC1	inactive
O=C(N[C@H]1CN2CCC1CC2)c1ccc(Cl)cc1	inactive
Cc1c(C(=O)Nc2cccc(C(F)(F)F)c2)cc(-c2ccccc2)n1CCCN1CCOCC1	inactive
CC(=O)NCCc1c[nH]c2ccccc12	inactive
O=C(O)COc1nc(Cl)c(Cl)cc1Cl	inactive
